# SENP7 inh: blocks the human protease SENP7. Q9BQF6. recombinant SENP7, Z-RLRGG-aminoluciferin luminescence, 40 min. inhibition, % at 5 µM. hit rate 1.5% among 330,000. AID 434973;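 active = inhibition above about 50% at the single test dose, limit read from the data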
# Target sequence (Q9BQF6 706-1050 limits assumed): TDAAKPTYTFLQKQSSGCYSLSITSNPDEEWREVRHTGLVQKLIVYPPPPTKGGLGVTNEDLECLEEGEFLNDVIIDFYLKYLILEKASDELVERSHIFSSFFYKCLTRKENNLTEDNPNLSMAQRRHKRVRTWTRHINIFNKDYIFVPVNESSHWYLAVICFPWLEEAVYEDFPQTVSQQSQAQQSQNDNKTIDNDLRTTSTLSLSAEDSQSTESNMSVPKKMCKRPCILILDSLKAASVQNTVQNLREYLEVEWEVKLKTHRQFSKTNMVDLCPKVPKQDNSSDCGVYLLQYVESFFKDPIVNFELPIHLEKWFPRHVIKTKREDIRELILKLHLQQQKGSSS
# SENP6 block: inhibitors of human SENP6 protease. Recombinant SENP6 catalytic domain, aminoluciferin luminescence. inhibition, % at 10 µM. hit rate 1.8% among 330,000. AID 2599;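 active = inhibition above about 50% at the single tested dose, limit read from the data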
# SENP8 block-1: SENP8 protease inhibition; Q96LD8; purified SENP8, Z-RLRGG-aminoluciferin cleavage, luminescence; hit rate 1.2% among 330,000; inhibition, % at 10 µM; in the data active = inhibition above about 50%
# Target sequence (Q96LD8 whole entry, looked up): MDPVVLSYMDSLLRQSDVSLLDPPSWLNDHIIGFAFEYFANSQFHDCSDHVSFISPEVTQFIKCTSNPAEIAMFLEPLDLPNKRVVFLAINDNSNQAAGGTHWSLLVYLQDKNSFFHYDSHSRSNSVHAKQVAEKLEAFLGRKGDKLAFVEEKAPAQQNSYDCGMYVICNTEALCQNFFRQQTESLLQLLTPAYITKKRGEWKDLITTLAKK
# HSP90 refold inh: HSP90 refolding inhibition in rabbit reticulocyte lysate; luciferase refolding luminescence, 3 h; inhibition, % at 5.6 µM; hit rate 0.91% among 290,000;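 active = inhibition above the screen-wide mean plus 3 SD, computed separately per campaign, cut at about 16% in these data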;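 also: inhibitors lower the luminescence because luciferase stays unfolded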
# LGR2 inh: blocks bursicon-induced cAMP signaling via Drosophila LGR2; inhibition, % at 9.99 µM; HEK293 LGR2, CRE-luciferase, bursicon-stimulated, 4 h; AID 720647; hit rate 0.35% among 380,000;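 active = drop in luminescence signal, shown as inhibition above about 50% in the replicate tests, limit read from the data, passing the limit was not always enough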;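 also: agonist challenge used bursicon conditioned medium at about half maximal strength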
# SENP8 block-2: inhibitors of human SENP8 protease. recombinant SENP8, Nedd8 substrate fluorescence. hit rate 0.64% among 360,000. AID 602440. inhibition, % at 20 µM. Q96LD8; in the data active = inhibition mostly above about 40%, no sharp cut-off; inactive = mostly below about 27%
# SENP8 conf-1: human SENP8 inhibition, confirmed; hit rate 40% among 6,200; shares compounds with SENP7 inh; Recombinant SENP8, Z-RLRGG-aminoluciferin luminescence, 60 min; AID 488912; inhibition, % at 12.5 µM;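 active = mean inhibition across replicates above about 50%, limit read from the data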
# SENP6 conf: human SENP6 inhibition, confirmed; hit rate 58% among 6,200; recombinant SENP6, Z-RLRGG-aminoluciferin luminescence; inhibition, % at 12.5 µM; shares compounds with SENP7 inh
# SENP7 confirm: human SENP7 inhibition, confirmed; shares compounds with SENP7 inh; recombinant SENP7, Z-RLRGG-aminoluciferin luminescence, 40 min; inhibition, % at 12.5 µM; hit rate 69% among 6,200; AID 488917
# Casp3 select: caspase-3 inhibition (SENP selectivity assay); purified caspase-3, Z-DEVD-aminoluciferin luminescence, 60 min; AID 488918; hit rate 60% among 6,200; inhibition, % at 12.5 µM; shares compounds with SENP7 inh;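 active = mean inhibition above about 50%, limit read from the data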
# SENP luc ctr: interferes with luciferase luminescence in SENP counter-screen. inhibition, % at 12.5 µM. Pre-incubated SENP8/Z-RLRGG-aminoluciferin, luciferase luminescence interference. shares compounds with SENP7 inh. hit rate 39% among 6,200;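 active = mean inhibition above about 50% when retested at one dose, limit read from the data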
# SENP8 conf-2: confirmation of human SENP8 protease inhibitors; shares compounds with SENP8 block-2; purified SENP8, Nedd8-AMC/pro-Nedd8 cleavage fluorescence, 30 min; inhibition, % at 25 µM; hit rate 15% among 1,400; AID 624319; in the data active = inhibition mostly above about 39%, no sharp cut-off; inactive = mostly below about 34%
# A number is an active result; n = inactive; x = no result shown. Hits are enriched below; roughly 2.3% of the tested compounds scored in any of these assays.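 The calls were made as follows, unless noted: active = mean inhibition above about 50% in the one-dose retest (limit read from the data); inactive = the rest.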
SMILES,SENP7 inh,SENP6 block,SENP8 block-1,HSP90 refold inh,LGR2 inh,SENP8 block-2,SENP8 conf-1,SENP6 conf,SENP7 confirm,Casp3 select,SENP luc ctr,SENP8 conf-2
CCNC(=O)[C@@H]1[C@@H](CO)[C@@H]2Cn3c(ccc(C4=CCCCC4)c3=O)[C@@H]2N1C(=O)CC1CC1,x,x,x,x,n,x,x,x,x,x,x,x
COc1ccc(S(=O)(=O)N(C)C[C@H]2Oc3c(NC(=O)NC(C)C)cccc3C(=O)N([C@@H](C)CO)C[C@@H]2C)cc1,x,x,x,x,n,x,x,x,x,x,x,x
CC(=O)c1ccc(Nc2nc3ccc(C)cc3n3cnnc23)cc1,n,n,n,n,n,n,x,x,x,x,x,x
COc1ccc(NC(=O)Nc2cccc3c2O[C@H](CN(C)Cc2ccc(C(F)(F)F)cc2)[C@@H](C)CN([C@@H](C)CO)C3=O)cc1,x,x,x,x,n,x,x,x,x,x,x,x
Nc1scc2c(C(=O)N/N=C/c3ccc(Cl)cc3)nn(-c3ccccc3)c(=O)c12,n,50,n,n,x,69,n,n,n,n,n,86
Nc1ccc(N2CCCCC2)c2nonc12,n,90,58,n,n,80,n,56,n,n,n,70
CO[C@H]1CN(C)C(=O)c2cc(NS(=O)(=O)c3cn(C)cn3)ccc2OC[C@H](C)N(CC2CC2)C[C@@H]1C,x,x,x,x,n,x,x,x,x,x,x,x
c1ccc(-c2n[nH]c(-c3ccccn3)n2)cc1,64,61,n,n,x,41,51,51,86,83,64,n
COc1ccccc1NC(=O)Nc1ccc(N2CCOCC2)cc1,55.6,63.5,n,n,n,n,64.8,61.7,87.2,79.6,65.7,x
COC(=O)c1ccc(-c2nc3ccc(C)cc3o2)cc1,70.0,n,n,n,x,n,n,n,n,n,n,x
Cc1cc(C)cc(N=Cc2ccc([N+](=O)[O-])s2)c1,n,57,n,n,n,75,n,n,n,n,n,83
C[C@@H]1CN([C@H](C)CO)C(=O)c2cc(NC(=O)Cc3ccccc3)ccc2O[C@@H](C)CCCCO[C@@H]1CN(C)C(=O)c1ccccc1,x,x,x,x,n,x,x,x,x,x,x,x
O=C(N=Nc1c(O)[nH]c2ccc([N+](=O)[O-])cc12)c1ccccc1Cl,n,n,n,n,n,n,x,x,x,x,x,x
O=C1C(c2c(O)[nH]c3ccccc23)=Nc2ccccc21,n,n,n,n,x,n,x,x,x,x,x,x
Cc1c(NC(=O)C(C)OC(=O)c2ccc([N+](=O)[O-])s2)c(=O)n(-c2ccccc2)n1C (stereo not drawn),n,58,54,n,n,48,n,79,n,n,n,73
COc1cccc(NC(=S)/C(=C(\[O-])c2ccc(OC(F)F)cc2)[n+]2ccccc2)c1,n,53,n,n,n,61,n,n,n,n,n,70
Cc1cccc(NC(=S)Nc2ccccn2)c1,n,n,n,n,n,n,x,x,x,x,x,x
Oc1cc(NCCN2CCOCC2)cc2cccnc12,64,74,61,x,n,64,n,76,n,95,n,91
CN(C)c1ccc(NC(=O)Oc2ccccc2)cc1,n,75,n,n,x,44,64,61,85,81,n,n
O=C1Cc2ccccc2C(=O)N1c1cccc(Cl)c1,n,52,n,n,n,71,n,n,n,n,n,n
CC1=NN(c2ccc(F)cc2)C(=O)C1C(c1cccc(O)c1)c1c(C)[nH]n(-c2ccc(F)cc2)c1=O (stereo not drawn),58,n,n,n,x,90,n,n,n,n,n,52
O=C1C2C3c4ccccc4C(c4ccccc43)C2C(=O)N1c1nc(-c2ccccc2)cs1 (stereo not drawn),n,n,n,n,x,n,x,x,x,x,x,x
O=[N+]([O-])c1ccccc1N/N=C/c1c[nH]c2ccccc12,79,82,63,n,x,41,n,n,96,n,n,n
COc1ccc(NC(=O)CSc2nc3c(c(-c4cccs4)c2C#N)CN(C)CC3)cc1OC,n,68,n,n,x,52,n,n,n,n,n,n
COc1cc(C(=O)c2nccc3cc(OC)c(OC)cc23)c([N+](=O)[O-])cc1OC,90,95,84,n,n,106,n,56,n,n,n,80
SMILES,SENP7 inh,SENP6 block,SENP8 block-1,HSP90 refold inh,LGR2 inh,SENP8 block-2,SENP8 conf-1,SENP6 conf,SENP7 confirm,Casp3 select,SENP luc ctr,SENP8 conf-2
O=C1Cc2ccccc2C(=O)N1c1ccccc1,n,54,n,n,n,53,n,n,n,n,n,n
C[C@H](NC(=O)[C@@H]1N[C@@H]2c3ccc(-c4cccnc4)c(=O)n3C[C@@H]2[C@H]1CO)c1ccccc1,x,x,x,x,n,x,x,x,x,x,x,x
CNC(=O)c1ccc(-c2nc(-c3ccccc3)cs2)cc1,n,n,n,n,n,n,x,x,x,x,x,x
CCC(=O)Nc1ccc2c(c1)OC[C@@H](C)N(CC1CC1)C[C@@H](C)[C@@H](OC)CN(C)C2=O,x,x,x,x,n,x,x,x,x,x,x,x
COc1ccc(CN(C)C[C@H]2OCCCC[C@H](C)Oc3ccc(NC(=O)Cc4ccccc4)cc3C(=O)N([C@@H](C)CO)C[C@@H]2C)cc1,x,x,x,x,n,x,x,x,x,x,x,x
c1cnc2c(SCc3ccc(-c4nnco4)cc3)cccc2c1,n,n,n,n,x,n,x,x,x,x,x,x
Cc1noc(C)c1NC(=O)N[C@H]1CC[C@H](CC(=O)Nc2ccc(-c3ccccc3)cc2)O[C@@H]1CO,x,x,x,x,n,x,x,x,x,x,x,x
CS(=O)(=O)Nc1ccc2c(c1)[C@@H]1C[C@H](CC(=O)NCC3CC3)O[C@H](CO)[C@@H]1O2,x,x,x,x,n,x,x,x,x,x,x,x
Cc1[nH][nH]c(=O)c1C(c1c(C)[nH][nH]c1=O)c1cn(Cc2cccc3ccccc23)c2ccccc12,n,57,n,n,x,86,n,n,n,n,n,85
C[C@@H]1CN([C@@H](C)CO)C(=O)Cc2cc(NC(=O)Nc3ccc(C(F)(F)F)cc3)ccc2O[C@H]1CN(C)C(=O)Nc1cccc2ccccc12,x,x,x,x,n,x,x,x,x,x,x,x
COC(=O)c1[nH]c(=O)c2ccccc2c1O,n,64,52,n,x,41,n,n,n,n,n,n
O=C1Cc2ccccc2C(=O)N1Cc1ccccc1,79,91,94,n,x,85,n,88,64,72,n,n
O=C(N/N=C1\C/C(=N\NC(=O)c2ccncc2)c2ccccc21)c1ccncc1,n,85,64,n,n,98,n,n,n,n,n,95
COc1ccc2c3c([nH]c2c1)[C@H](CO)N(Cc1ccccc1)CC31CCN(S(C)(=O)=O)CC1,x,x,x,x,n,x,x,x,x,x,x,x
Cc1noc(C)c1NC(=O)N(C)C[C@@H]1Oc2ccc(NS(=O)(=O)c3ccc(Cl)cc3)cc2CC(=O)N([C@H](C)CO)C[C@@H]1C,x,x,x,x,n,x,x,x,x,x,x,x
